Compound activity deposited in PubChem by several laboratories.
A selection: hits, their analogues and other compounds. The true share with any hit is near 2.8%.
proKLK7 act = activators of human kallikrein-7 zymogen | AID 652039 | activation, % at 7 µM | 370,000 tested, 0.9% active | purified proKLK7, EDANS-DABCYL substrate fluorescence; 100% is mature enzyme control, 0% vehicle | P49862;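 active = activation above the mean of all tested compounds plus 3 SD, computed per campaign excluding outliers beyond control limits, cut at about 13% in these data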
NR1D1 modulator = Rev-erb alpha (human) modulation. P20393. Rev-erbα–FITC-DNA binding, fluorescence polarization, 90 min. activity, % at 10 µM. 370,000 tested, 0.79% active. AID 1259318;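 active = activity above about 14%, limit read from the data; passing the limit was not always enough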;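 also: 0% = DMSO wells with 35 nM protein and 100% = DMSO wells with 750 nM protein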
GASC-1 inh = inhibitors of human GASC-1 (JMJD2C) demethylase | Q9H3R0 | GST-JMJD2C(1-420) H3K9me3 demethylation, DELFIA europium | inhibition, % at 2.35 µM | 330,000 tested, 0.069% active | AID 2099;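 active = more than half of a compound's replicate wells show inhibition beyond 50%, single wells judged on their own value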;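 also: signal counts dimethyl H3K9 product captured on neutravidin plate; 0% = median of DMSO wells and 100% = 0.3 times that DMSO median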
PG9 binder = PG9 antibody binding by small molecule | inhibition, % at 6.7 µM | 360,000 tested, 0.43% active | TR-FRET gp120-PG9 antibody binding | AID 624416; in the data active = inhibition above about 8.5%
PP5 inh = blocks human protein phosphatase 5 activity; 320,000 tested, 0.18% active; inhibition, % at 6.7 µM; P53041; purified PP5c, OMFP substrate fluorescence;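 active = inhibition above the campaign's mean inhibition across all tested compounds plus 3 SD, cut at about 9.5% in these data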;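 also: 0% = DMSO only and 100% = 100 µM cantharidin control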
Target sequence (P53041 whole entry, looked up): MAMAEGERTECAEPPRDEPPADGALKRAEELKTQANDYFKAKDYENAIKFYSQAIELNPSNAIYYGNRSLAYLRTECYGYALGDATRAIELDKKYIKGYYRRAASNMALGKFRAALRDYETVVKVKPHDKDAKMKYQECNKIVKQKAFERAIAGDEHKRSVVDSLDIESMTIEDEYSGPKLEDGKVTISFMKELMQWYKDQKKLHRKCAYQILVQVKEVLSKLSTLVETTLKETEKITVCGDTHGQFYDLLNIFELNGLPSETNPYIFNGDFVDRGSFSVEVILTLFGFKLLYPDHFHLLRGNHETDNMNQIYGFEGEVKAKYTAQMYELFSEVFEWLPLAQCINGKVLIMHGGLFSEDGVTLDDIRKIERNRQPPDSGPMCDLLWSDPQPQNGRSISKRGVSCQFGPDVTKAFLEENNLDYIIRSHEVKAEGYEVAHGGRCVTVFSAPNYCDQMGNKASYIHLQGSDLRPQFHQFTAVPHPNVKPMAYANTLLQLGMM
PP1 counter = PP1-alpha (human) inhibition in PP5 counter-screen | inhibition, % at 6.7 µM | purified PP1alpha, OMFP fluorescence | P62136 | AID 2235 | 320,000 tested, 0.9% active;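 active = inhibition above the mean inhibition of all tested compounds plus 3 SD, computed separately for each screening campaign, cut at about 15% in these data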
KLK7 act conf = confirmation of human kallikrein-7 zymogen activators. 3,200 tested, 68% active. purified proKLK7, EDANS-DABCYL substrate fluorescence; scaled: vehicle 0, mature enzyme 100. shares compounds with proKLK7 act. activation, % at 7 µM;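 active = activation, as change over the incubation, above the mean of all tested compounds plus 3 SD, cut at about 13% in these data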
EDANS interfere = counter-screen for kallikrein-7 activators: EDANS-DABCYL optical interference. shares compounds with proKLK7 act. 3,200 tested, 80% active. activation, % at 7 µM. EDANS-DABCYL substrate fluorescence interference, no enzyme, 4 h; solvent 0%, active enzyme control 100%;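 active = activation above the all-compound mean plus 3 SD, ignoring values outside control-based bounds, cut at about 4.8% in these data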;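 also: value is the 4 h activation minus the activation read at time zero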
EDANS interf = counter-screen for kallikrein-7 activators: EDANS-DABCYL interference, dose response; shares compounds with proKLK7 act; EDANS-DABCYL peptide fluorescence interference, no enzyme; EC50, µM; 250 tested, 20% active; AID 720493;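 active = compounds that raise the fluorescence signal in this interference counterscreen, with EC50 at or below 10 µM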;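 also: intact quenched peptide substrate alone read at 355 nm excitation and 520 nm emission; signal is fluorescence gain from T0 to T4 after four hours at room temperature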
Numbers without * were called inactive; · = not tested or not shown.

SMILES	proKLK7 act	NR1D1 modulator	GASC-1 inh	PG9 binder	PP5 inh	PP1 counter	KLK7 act conf	EDANS interfere	others
CCOC(=O)[C@]12CCCC3=C1N(CCC3)C(=O)[C@@H](CC(=O)N1CCN(C(=O)C3CC3)CC1)C2	0	2	·	·	·	·	·	·
Cc1nnsc1-c1nc2ccccc2[nH]1	32*	0	-10	1	4	0	31*	45*
C[C@@H]1C(c2ccccc2)=NN(c2ccccc2)[C@H]1C(=O)N1CCOC1=O	243*	5	·	-2	·	·	223*	217*
O=Cc1ccc(-c2cccs2)s1	47*	-4	·	-6	·	·	58*	67*
COc1ccccc1CCn1cnc(-c2cccc(Br)c2)c1CC(C)C	0	5	·	1	·	·	·	·
O=C(Nc1ccc(F)cc1)OCc1cn(Cc2ccccc2C(F)(F)F)nn1	0	9	·	·	·	·	·	·
O=c1c2ccccc2n(CC(O)CN2CCCCC2)c2ccccc12 (centres undefined)	34*	8	4	-2	-1	-2	29*	29*
N#Cc1nc(-c2cccs2)oc1NCCN1CCOCC1	28*	1	4	2	2	-2	42*	39*
COc1ccc(-c2cncc3nccn23)cc1OC	1	4	·	2	·	·	·	·
COC(=O)[C@]12C[C@H](CC(=O)NCc3ccc(OC)c(OC)c3)C(=O)N(CCC3=CCCCC3)C1=C[C@H](C(C)C)O[C@@H]2C1CC1	0	2	·	·	·	·	·	·
CC1(c2ccncc2)Nc2ccccc2-c2nc3ccccc3n21 (centres undefined)	57*	-3	-6	2	1	1	-3	-2
COc1ccc(NC(=O)CSc2nnc(-c3n[nH]c4c3CCC4)n2N)cc1OC	0	-4	·	·	·	·	·	·
CCC(C)NC(=O)c1cc2c(=O)n3ccccc3nc2s1 (centres undefined)	66*	2	-3	0	-1	-2	61*	70*
O=c1[nH]c(NCCO)nc2c1C1(CCCC1)Cc1ccccc1-2	-1	1	3	2	1	2	·	·
CCCc1cc(=O)oc2c3c(cc(OCC(=O)N4CCC[C@H]4C(=O)O)c12)OC(C)(C)CC3	40*	0	-8	1	-2	-6	48*	69*
COc1ccc(C(=O)Oc2ccc3ccc(=O)oc3c2)cc1	19*	-6	2	0	-2	-1	122*	128*
O=C(NC1CC1)c1nc2c(nnn2Cc2ccccc2Cl)c(=O)[nH]1	0	1	2	0	1	-2	·	·
Cc1cccn2cc(-c3c[nH]c4ccccc34)nc12	16*	2	2	-6	1	3	6	2
Cc1cccc(-n2c(O)c(C=Nc3cc(O)ccc3C)c3ccccc3c2=O)n1	3	-14	-15	-2	1	3	·	·
COc1cc(C(=O)Nc2cc(-c3cn4cccnc4n3)ccc2C)cc(OC)c1OC	47*	-2	-21	-1	0	0	-12	-20
COCCN1CCCc2nc(-c3ccc(Br)cc3)ccc21	3	2	·	-1	·	·	·	·
O=C(O)C1C2C=CC(O2)C1C(=O)Nc1ccc(S(=O)(=O)Nc2ccccc2)cc1 (centres undefined)	0	1	18	1	1	-2	·	·
COc1ccc(C2Nc3ccccc3C(=O)N2Cc2ccco2)cc1COc1ccccc1C (centres undefined)	·	0	·	·	·	·	·	·
